The term AC50 denotes the concentration at which the activity in the assay is half-maximal.

Experimental findings from PubChem BioAssay (EPA / NIEHS) are described below.

Active and inactive are the calls of the source. How the source made its calls: active means hit-call score of the fitted dose curve at least 0.9, where 1 is the maximum; inactive means score below 0.9.

Settings in all cases: mRNA level, 48 h; actives raise or lower the signal
Read-out in test [1]: Cytochrome P450 (CYP24A1), CYP24A1 (gene 1591)
Put plainly: LTEA_HepaRG_CYP24A1: Life Technologies and Expression Analysis (LTEA) Assay for Cytochrome P450 (CYP24A1) using HepaRG (AID 2283478). The gist of the method: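 qRT-PCR read-out: CYP24A1 transcript levels normalized to three housekeeping genes, bidirectional curve fits against 0.5% DMSO baseline. Human HepaRG cells treated 48 h with chemicals at eight concentrations from 100 uM in half-log steps.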

Read-out in test [2]: Cytochrome P450 (CYP1A2), CYP1A2 (gene 1544)
The experiment in a line: LTEA_HepaRG_CYP1A2: Life Technologies and Expression Analysis (LTEA) Assay for Cytochrome P450 (CYP1A2) using HepaRG (AID 2283479). The gist of the method: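 HepaRG, 48 h exposure, top 100 uM, half-log 8-pt, 0.5% DMSO vehicle, duplicates. Readout: TaqMan qRT-PCR of CYP1A2 mRNA, housekeeping-normalized (ACTB/GAPDH/POLR2A). Gain/loss fit relative to DMSO baseline.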

Read-out in test [3]: cysteine-aspartic acid protease (CASP8), CASP8 (gene 841)
Put plainly: LTEA_HepaRG_CASP8: Life Technologies and Expression Analysis (LTEA) Assay for cysteine-aspartic acid protease (CASP8) using HepaRG (AID 2283480). The gist of the method:
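HepaRG, 48 h exposure, duplicate wells; 8 conc, half-log from 100 uM, 0.5% DMSO. Serum-free induction medium. CASP8 mRNA by TaqMan qRT-PCR, norm. ACTB/GAPDH/POLR2A; gain/loss fitted vs DMSO.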

Read-out in test [4]: Cytochrome P450 (CYP2B6), CYP2B6 (gene 1555)
The experiment in a line: LTEA_HepaRG_CYP2B6: Life Technologies and Expression Analysis (LTEA) Assay for Cytochrome P450 (CYP2B6) using HepaRG (AID 2283481). The essentials:
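Read-out is CYP2B6 mRNA by TaqMan qRT-PCR, normalized to three housekeeping genes and fitted bidirectionally against 0.5% DMSO baseline. Human HepaRG cells received test chemicals for 48 h, top concentration 100 uM, half-log dilutions.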

Read-out in test [5]: Cytochrome P450 2C19 (Homo sapiens) (UniProt P33261)
Put plainly: LTEA_HepaRG_CYP2C19: Life Technologies and Expression Analysis (LTEA) Assay for CYP2C19 using HepaRG (AID 2283482). The essentials:
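HepaRG, 48 h chemical exposure, 8-pt half-log series from 100 uM in 0.5% DMSO, duplicates. Readout: CYP2C19 mRNA by TaqMan qRT-PCR, housekeeping-normalized. Bidirectional fit vs DMSO baseline; phenobarbital 1mM as induction control.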

Read-out in another test: CYP2C8 (gene 1558)
The experiment in a line: LTEA_HepaRG_CYP2C8: Life Technologies and Expression Analysis (LTEA) Assay for CYP2C8 using HepaRG (AID 2283483). The essentials:
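CYP2C8 mRNA induction or loss, by qRT-PCR normalized to ACTB/GAPDH/POLR2A, is read in HepaRG cells after 48 h treatment. Concentrations run from 100 uM down in half-log dilutions, with 0.5% DMSO as vehicle and baseline.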

Read-out in the next test: CYP2C9 (gene 1559)
Put plainly: LTEA_HepaRG_CYP2C9: Life Technologies and Expression Analysis (LTEA) Assay for CYP2C9 using HepaRG (AID 2283484). The gist of the method: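 Cells plated 48 h, switched to serum-free induction medium, then treated in duplicate for 48 h at eight concentrations (max 100 uM, 0.5% DMSO). RNA then analysed by qRT-PCR for CYP2C9; curves fitted in both directions relative to DMSO.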

Read-out in a further test: CYP2E1 (gene 1571)
The experiment in a line: LTEA_HepaRG_CYP2E1: Life Technologies and Expression Analysis (LTEA) Assay for CYP2E1 using HepaRG (AID 2283485). The gist of the method: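 Human liver line HepaRG, plated 48 h, then serum-free induction medium + chemical x 48 h; 8-pt CRC from 100 uM, half-log, 0.5% DMSO, n=2. Readout: CYP2E1 mRNA qRT-PCR vs ACTB/GAPDH/POLR2A; bidirectional fit vs DMSO.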

Read-out in a further test: CYP4A11 (gene 1579)
Put plainly: LTEA_HepaRG_CYP4A11: Life Technologies and Expression Analysis (LTEA) Assay for CYP4A11 using HepaRG (AID 2283486). The essentials:
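CYP4A11 transcript levels were quantified by TaqMan qRT-PCR after HepaRG human liver cells were treated for 48 hours with test chemicals (top 100 uM, half-log dilutions, 0.5% DMSO). Gain or loss of signal was fitted relative to DMSO.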

Read-out in test [6]: Cytochrome P450 3A4 (Homo sapiens) (UniProt P08684)
The experiment in a line: LTEA_HepaRG_CYP3A4: Life Technologies and Expression Analysis (LTEA) Assay for CYP3A4 using HepaRG (AID 2283487). The gist of the method: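 HepaRG, 48 h exposure, 8-pt CRC from 100 uM (half-log), 0.5% DMSO, duplicates; serum-free induction medium. Readout: CYP3A4 mRNA, qRT-PCR, ACTB/GAPDH/POLR2A normalization. Bidirectional fit vs DMSO.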

Read-out in test [7]: DNA damage-inducible transcript 3 (DDIT3), DDIT3 (gene 1649)
The experiment in a line: LTEA_HepaRG_DDIT3: Life Technologies and Expression Analysis (LTEA) Assay for DNA damage-inducible transcript 3 (DDIT3) using HepaRG (AID 2283488). The gist of the method: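 HepaRG plated 48 h, switched to serum-free induction medium, dosed 48 h (100 uM top, half-log, 8 pts, 0.5% DMSO, n=2); RNA isolated; DDIT3 by qRT-PCR; bidirectional curve fit vs DMSO.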

Read-out in test [8]: Pro-epidermal growth factor (Homo sapiens) (UniProt P01133)
Put plainly: LTEA_HepaRG_EGF: Life Technologies and Expression Analysis (LTEA) Assay for Epidermal growth factor (EGF) using HepaRG (AID 2283489). The essentials: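 qRT-PCR readout of EGF transcript after 48 h chemical exposure of HepaRG cells; eight concentrations from 100 uM down in half-log steps, duplicate wells, 0.5% DMSO vehicle. Bidirectional curve fitting against DMSO baseline.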

Read-out in test [9]: Early growth response protein 1 (EGR1) transcription factor, EGR1 (gene 1958)
Put plainly: LTEA_HepaRG_EGR1: Life Technologies and Expression Analysis (LTEA) Assay for Early growth response protein 1 (EGR1) transcription factor using HepaRG (AID 2283490). The essentials: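 Read-out is EGR1 mRNA level by qRT-PCR, normalized to three housekeeping genes and analysed for gain or loss of signal against 0.5% DMSO. Source cells: human HepaRG, treated 48 h at up to 100 uM in half-log dilutions.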

Read-out in test [10]: Ezrin (EZR), EZR (gene 7430)
Put plainly: LTEA_HepaRG_EZR: Life Technologies and Expression Analysis (LTEA) Assay for Ezrin (EZR) using HepaRG (AID 2283491). The essentials:
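Read-out is EZR transcript level by qRT-PCR, normalized to three housekeeping genes and fitted bidirectionally against the DMSO control. Human HepaRG cells received test chemicals for 48 h at eight half-log concentrations up to 100 uM in 0.5% DMSO.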

Read-out in test [11]: Cytochrome P450 3A7 (Homo sapiens) (UniProt P24462)
Put plainly: LTEA_HepaRG_CYP3A7: Life Technologies and Expression Analysis (LTEA) Assay for CYP3A7 using HepaRG (AID 2283492). The essentials: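 CYP3A7 transcript levels were read by TaqMan qRT-PCR on Fluidigm arrays after 48 h chemical exposure of human HepaRG cells, with housekeeping-gene normalisation. Eight half-log concentrations up to 100 uM in 0.5% DMSO were tested in duplicate.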

Read-out in a further test: CYP3A5 (gene 1577)
The experiment in a line: LTEA_HepaRG_CYP3A5: Life Technologies and Expression Analysis (LTEA) Assay for CYP3A5 using HepaRG (AID 2283493). The essentials:
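HepaRG plated 48 h, switched to serum-free induction medium, chemicals added 48 h (max 100 uM, half-log, 0.5% DMSO). RNA isolated; CYP3A5 by TaqMan qRT-PCR. Gain/loss vs DMSO.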

Read-out in test [12]: Fatty Acid-Binding Protein 1 (FABP1), FABP1 (gene 2168)
Put plainly: LTEA_HepaRG_FABP1: Life Technologies and Expression Analysis (LTEA) Assay for Fatty Acid-Binding Protein 1 (FABP1) using HepaRG (AID 2283494). The gist of the method: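 HepaRG, 48 h post-plating switched to serum-free induction medium, then dosed 48 h (duplicate, 8 pts, ≤100 uM, 0.5% DMSO). RNA → Fluidigm TaqMan qRT-PCR, FABP1 normed to ACTB/GAPDH/POLR2A. Bidirectional curve fit vs DMSO.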

Read-out in test [13]: Cytochrome P450 4A22 (Homo sapiens) (UniProt Q5TCH4)
Put plainly: LTEA_HepaRG_CYP4A22: Life Technologies and Expression Analysis (LTEA) Assay for Cytochrome P450 4A22 (CYP4A22) using HepaRG (AID 2283495). The essentials: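 HepaRG, 48 h post-plating -> serum-free induction medium; dosed 48 h, duplicate, 8 conc. (100 uM top, half-log), 0.5% DMSO. Readout: CYP4A22 mRNA by qRT-PCR, ACTB/GAPDH/POLR2A normalization; gain/loss fit relative to DMSO.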

Read-out in test [14]: Cytochrome P450 7A1 (Homo sapiens) (UniProt P22680)
The experiment in a line: LTEA_HepaRG_CYP7A1: Life Technologies and Expression Analysis (LTEA) Assay for Cytochrome P450 7A1 (CYP7A1) using HepaRG (AID 2283496). The essentials:
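HepaRG cells plated 48 h, then switched to serum-free induction medium and exposed in duplicate for 48 h to 8-point half-log series from 100 uM in 0.5% DMSO. CYP7A1 mRNA by qRT-PCR (TaqMan), normalized to ACTB/GAPDH/POLR2A; bidirectional fit versus DMSO.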

Read-out in test [15]: Glutathione S-Transferase (GSTA2), GSTA2 (gene 2939)
Put plainly: LTEA_HepaRG_GSTA2: Life Technologies and Expression Analysis (LTEA) Assay for Glutathione S-Transferase (GSTA2) using HepaRG (AID 2283497). The gist of the method:
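HepaRG, 48 h dosing, 8-pt half-log CRC from 100 uM, 0.5% DMSO vehicle, n=2; RNA → Fluidigm TaqMan qRT-PCR; GSTA2 vs ACTB/GAPDH/POLR2A; gain/loss fit vs DMSO.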

Cytochrome P450 2C19 (Homo sapiens), sequence (P33261 whole entry, looked up): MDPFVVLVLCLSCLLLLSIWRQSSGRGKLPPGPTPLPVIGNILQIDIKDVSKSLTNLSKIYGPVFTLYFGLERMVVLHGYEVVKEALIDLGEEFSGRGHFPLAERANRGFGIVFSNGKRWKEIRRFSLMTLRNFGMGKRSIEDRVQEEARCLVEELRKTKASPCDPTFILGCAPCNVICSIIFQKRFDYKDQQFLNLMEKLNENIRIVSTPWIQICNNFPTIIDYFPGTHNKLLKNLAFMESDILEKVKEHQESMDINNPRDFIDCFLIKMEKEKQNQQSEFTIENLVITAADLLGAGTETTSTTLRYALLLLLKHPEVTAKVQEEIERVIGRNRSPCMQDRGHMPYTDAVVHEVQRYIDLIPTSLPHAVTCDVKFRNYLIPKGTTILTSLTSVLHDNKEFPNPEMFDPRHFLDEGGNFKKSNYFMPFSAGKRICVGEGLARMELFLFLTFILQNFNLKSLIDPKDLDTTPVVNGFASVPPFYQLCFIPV
Cytochrome P450 3A7 (Homo sapiens), sequence (P24462 whole entry, looked up): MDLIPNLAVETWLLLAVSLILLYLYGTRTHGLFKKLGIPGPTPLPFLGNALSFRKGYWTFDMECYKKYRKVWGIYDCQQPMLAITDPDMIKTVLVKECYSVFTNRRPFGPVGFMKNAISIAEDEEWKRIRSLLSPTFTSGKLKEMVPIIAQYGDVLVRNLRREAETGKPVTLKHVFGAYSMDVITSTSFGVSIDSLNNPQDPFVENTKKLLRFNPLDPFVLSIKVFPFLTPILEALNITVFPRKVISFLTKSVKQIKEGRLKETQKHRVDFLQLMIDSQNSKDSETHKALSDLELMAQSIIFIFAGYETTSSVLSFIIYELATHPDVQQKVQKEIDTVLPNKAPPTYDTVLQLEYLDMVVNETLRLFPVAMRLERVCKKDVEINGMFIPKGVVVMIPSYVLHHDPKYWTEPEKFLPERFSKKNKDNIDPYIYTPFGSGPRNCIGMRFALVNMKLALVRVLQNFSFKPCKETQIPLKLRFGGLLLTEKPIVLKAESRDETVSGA
Cytochrome P450 3A4 (Homo sapiens), sequence (P08684 whole entry, looked up): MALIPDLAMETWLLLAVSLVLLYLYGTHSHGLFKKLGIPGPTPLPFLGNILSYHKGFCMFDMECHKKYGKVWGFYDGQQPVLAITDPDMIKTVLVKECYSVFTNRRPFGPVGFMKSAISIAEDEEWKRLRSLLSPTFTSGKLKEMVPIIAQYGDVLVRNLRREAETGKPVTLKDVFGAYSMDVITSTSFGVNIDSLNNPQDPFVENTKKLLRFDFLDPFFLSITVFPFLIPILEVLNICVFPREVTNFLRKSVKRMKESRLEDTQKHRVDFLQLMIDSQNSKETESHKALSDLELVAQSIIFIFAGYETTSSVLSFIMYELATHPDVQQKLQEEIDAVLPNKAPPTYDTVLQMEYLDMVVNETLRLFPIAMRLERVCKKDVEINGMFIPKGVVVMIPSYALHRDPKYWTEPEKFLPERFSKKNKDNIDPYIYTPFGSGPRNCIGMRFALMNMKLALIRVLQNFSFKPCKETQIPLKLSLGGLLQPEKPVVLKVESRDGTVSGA

As to `C=CCc1ccc(OC)c(OC)c1`, the result (in test [1]; in [2]; in test [3]; in [5]; with CYP2C8 (gene 1558); with CYP2C9 (gene 1559)) was inactive. For the same compound, the compound was called inactive (with CYP2E1 (gene 1571); with CYP4A11 (gene 1579); in [6]; in test [7]; in [8]; in test [9]). Moreover, the result (in test [10]; in [11]; in the test with CYP3A5 (gene 1577); in test [12]; in test [13]; in [14]) was inactive. The outcome in [15] was inactive. Moreover, the AC50 in test [4] is 2.13 µM (active).
With `N[C@@H](Cc1c[nH]c2ccccc12)C(=O)O`, the compound was classed as inactive (in test [1]; in test [3]; in test [4]; in [5]; in the test with CYP2C8 (gene 1558); with CYP2C9 (gene 1559)). In addition, the compound was classed as inactive (with CYP2E1 (gene 1571); with CYP4A11 (gene 1579); in test [6]; in test [7]; in [8]; in test [9]). Further, the outcome (in [10]; in [11]; with CYP3A5 (gene 1577); in [12]; in test [13]; in [14]) was inactive. In test [15], the outcome was inactive. In addition, the AC50 in test [2] was 14.4 µM (active).
Regarding `CC1=C(C)S(=O)(=O)CCS1(=O)=O`, the outcome (in [1]; in [3]; in the test with CYP2C8 (gene 1558); with CYP2E1 (gene 1571); in test [7]; in test [10]) was inactive. Besides, the call with CYP3A5 (gene 1577) was inactive. In addition, the AC50 was 9.92 µM (active) in test [2]; 89 µM (active) in [4]; 88 µM (active) in test [5]; 87.7 µM (active) with CYP2C9 (gene 1559); 89.5 µM (active) with CYP4A11 (gene 1579); 50 µM (active) in test [6]. The AC50 in test [9] was 80.6 µM (active); in test [11] it was 72 µM (active); in test [12] it was 88.1 µM (active); in [13], 50 µM (active); in test [14], 92.6 µM (active); in test [15], 90.3 µM (active).
